# Data: PubChem BioAssay AID743088 (The Scripps Research Institute Molecular Screening Center, 2013)
# Values without a mark were called inactive.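 How the source made its calls: active means binding inhibited by at least 50%, or stimulated by at least 50%, shown as inhibition of -50% or lower; inactive means the rest.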
# Test system: Potassium Channel KATP
# Test: radioligand displacement at 30 receptors – biochemical, Panlabs HitProfilingScreen, selectivity assay for AVPR1a antagonist project, profiling panel (AID 743088)
# Conditions: 30 targets, at 10 µM, active compounds read high
compound,measurement,value
O=C(C1CCN(c2ccc(Cl)cn2)CC1)N(CC1CC1)c1ccc(Cl)cc1,inhibition of binding,19%
